From PubChem BioAssay AID1159580 (chemical genetic matrix, 2015)
In all, about 5,500 compounds went through this assay and about 2,000 (36%) were called active. Another 18% or so got no clear call; they are omitted. Rule as the data show it: active = normalized growth mostly below about 0.91 (no sharp cut-off); inconclusive = no clear call, values can overlap the other calls; inactive = mostly above about 0.92. Some of the results follow.

Assay: chemical genetic growth profiling, strain panel (AID 1159580);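 also: tested at 20 µM; growth read once vehicle control cultures reached saturation at 30 °C; 1 = growth at the plate median or of vehicle wells; lower values mean less growth of the strain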
Conditions: growth OD

Measured: normalized growth

COc1cc2c(cc1OC)Cc1cc(OC)c(OC)cc1Cc1cc(OC)c(OC)cc1C2
inactive: S. cerevisiae deletion strains, locus YJR066W, strain TOR1, active compounds read low 0.974 | S. cerevisiae deletion strains, locus YJR075W, strain HOC1, active compounds read low 1.02 | S. cerevisiae deletion strains, locus YKL009W, strain mrt4, active compounds read low 0.942 | S. cerevisiae deletion strains, locus YKL068W, active compounds read low 1.02 | S. cerevisiae deletion strains, locus YKL085W, strain MDH1 (second series), active compounds read low 0.927 | S. cerevisiae deletion strains, locus YKL085W, strain MDH1, active compounds read low 0.927 | S. cerevisiae deletion strains, locus YKL160W, strain elf1, active compounds read low 1.02 | S. cerevisiae deletion strains, locus YKL190W, strain CNB1, active compounds read low 0.992 | S. cerevisiae deletion strains, locus YKR001C, strain vps1, active compounds read low 1.04 | S. cerevisiae deletion strains, locus YKR026C, strain gcn3, active compounds read low 1 | S. cerevisiae deletion strains, locus YKR091W, strain srl3, active compounds read low 1.03 | S. cerevisiae deletion strains, locus YLL001W, strain dnm1, active compounds read low 1.01 | S. cerevisiae deletion strains, locus YLL026W, active compounds read low 1.04 | S. cerevisiae deletion strains, locus YLL041C, strain sdh2, active compounds read low 1.03 | S. cerevisiae deletion strains, locus YLR027C, strain aat2, active compounds read low 1.03 | S. cerevisiae deletion strains, locus YLR039C, strain RIC1, active compounds read low 1.05 | S. cerevisiae deletion strains, locus YLR058C, strain SHM2, active compounds read low 1.02 | S. cerevisiae deletion strains, locus YLR102C, strain apc9, active compounds read low 1.03 | S. cerevisiae deletion strains, locus YLR113W, strain HOG1, active compounds read low 1.05 | S. cerevisiae deletion strains, locus YLR221C, strain rsa3, active compounds read low 1.04 | S. cerevisiae deletion strains, locus YLR258W, strain gsy2, active compounds read low 1.03 | S. cerevisiae deletion strains, locus YLR262C, strain YPT6 (second series), active compounds read low 1.05 | S. cerevisiae deletion strains, locus YLR262C, strain YPT6, active compounds read low 1.08 | S. cerevisiae deletion strains, locus YLR268W, strain sec22, active compounds read low 1.04 | S. cerevisiae deletion strains, locus YLR320W, strain mms22, active compounds read low 1.03 | S. cerevisiae deletion strains, locus YLR330W, strain CHS5, active compounds read low 1.01 | S. cerevisiae deletion strains, locus YLR342W, strain FKS1 (second series), active compounds read low 1 | S. cerevisiae deletion strains, locus YLR342W, strain FKS1, active compounds read low 1.04 | S. cerevisiae deletion strains, locus YLR357W, strain rsc2, active compounds read low 1.05 | S. cerevisiae deletion strains, locus YLR370C, strain arc18, active compounds read low 1.03 | S. cerevisiae deletion strains, locus YLR371W, strain rom2, active compounds read low 1.03 | S. cerevisiae deletion strains, locus YLR384C, strain iki3, active compounds read low 1.03 | S. cerevisiae deletion strains, locus YLR418C, strain cdc73, active compounds read low 1.04 | S. cerevisiae deletion strains, locus YML016C, strain PPZ1, active compounds read low 1.01 | S. cerevisiae deletion strains, locus YML032C, strain rad52, active compounds read low 1.01 | S. cerevisiae deletion strains, locus YML120C, strain ndi1, active compounds read low 1.02 | S. cerevisiae deletion strains, locus YML124C, strain tub3, active compounds read low 1.06 | S. cerevisiae deletion strains, locus YMR058W, strain fet3, active compounds read low 1.03 | S. cerevisiae deletion strains, locus YMR078C, strain ctf18, active compounds read low 1.04 | S. cerevisiae deletion strains, locus YMR125W, strain sto1, active compounds read low 1.05 | S. cerevisiae deletion strains, locus YMR129W, active compounds read low 1.04 | S. cerevisiae deletion strains, locus YMR205C, strain PFK2, active compounds read low 1.05 | S. cerevisiae deletion strains, locus YMR223W, strain ubp8, active compounds read low 1.03 | S. cerevisiae deletion strains, locus YMR231W, strain pep5, active compounds read low 1.03 | S. cerevisiae deletion strains, locus YMR263W, strain SAP30, active compounds read low 1.01 | S. cerevisiae deletion strains, locus YMR307W, strain GAS1, active compounds read low 1.04 | S. cerevisiae deletion strains, locus YNL067W, strain RPL9B, active compounds read low 1.03 | S. cerevisiae deletion strains, locus YNL071W, strain lat1, active compounds read low 1.03 | S. cerevisiae deletion strains, locus YNL183C, strain NPR1, active compounds read low 0.956 | S. cerevisiae deletion strains, locus YNL209W, strain ssb2, active compounds read low 1.03 | S. cerevisiae deletion strains, locus YNL233W, strain BNI4, active compounds read low 1.01 | S. cerevisiae deletion strains, locus YNL248C, strain rpa49, active compounds read low 1.03 | S. cerevisiae deletion strains, locus YNL250W, strain rad50, active compounds read low 1.04 | S. cerevisiae deletion strains, locus YNL271C, strain bni1, active compounds read low 1.02 | S. cerevisiae deletion strains, locus YNL298W, strain CLA4, active compounds read low 1.02 | S. cerevisiae deletion strains, locus YNL307C, strain MCK1, active compounds read low 1.03 | S. cerevisiae deletion strains, locus YNL322C, strain KRE1 (second series), active compounds read low 1.05 | S. cerevisiae deletion strains, locus YNL322C, strain KRE1, active compounds read low 1.03 | S. cerevisiae deletion strains, locus YNR049C, strain mso1, active compounds read low 1.03 | S. cerevisiae deletion strains, locus YNR052C, strain pop2, active compounds read low 1.02 | S. cerevisiae deletion strains, locus YOL012C, strain htz1 0.876 | S. cerevisiae deletion strains, locus YOL147C, strain pex11, active compounds read low 1.02 | S. cerevisiae deletion strains, locus YOR001W, strain rrp6, active compounds read low 1.02 | S. cerevisiae deletion strains, locus YOR061W, strain CKA2, active compounds read low 1.01 | S. cerevisiae deletion strains, locus YOR069W, strain VPS5, active compounds read low 1.01 | S. cerevisiae deletion strains, locus YOR070C, strain gyp1, active compounds read low 1.03 | S. cerevisiae deletion strains, locus YOR080W, strain dia2, active compounds read low 1.04 | S. cerevisiae deletion strains, locus YOR083W, strain WHI5, active compounds read low 1.01 | S. cerevisiae deletion strains, locus YOR106W, strain vam3, active compounds read low 1.07 | S. cerevisiae deletion strains, locus YOR136W, strain idh2, active compounds read low 1.05 | S. cerevisiae deletion strains, locus YOR144C, strain elg1, active compounds read low 1.04 | S. cerevisiae deletion strains, locus YOR184W, strain ser1, active compounds read low 1.03 | S. cerevisiae deletion strains, locus YOR231W, strain MKK1, active compounds read low 1.04 | S. cerevisiae deletion strains, locus YOR265W, strain rbl2, active compounds read low 1.02 | S. cerevisiae deletion strains, locus YOR270C, strain vph1, active compounds read low 1.03 | S. cerevisiae deletion strains, locus YOR290C, strain snf2, active compounds read low 0.995 | S. cerevisiae deletion strains, locus YOR316C, strain cot1, active compounds read low 1.02 | S. cerevisiae deletion strains, locus YPL051W, strain arl3, active compounds read low 1.02 | S. cerevisiae deletion strains, locus YPL055C, strain LGE1, active compounds read low 1.03 | S. cerevisiae deletion strains, locus YPL078C, strain atp4, active compounds read low 1.03 | S. cerevisiae deletion strains, locus YPL106C, strain sse1, active compounds read low 1.06 | S. cerevisiae deletion strains, locus YPL240C, strain hsp82, active compounds read low 1.02 | S. cerevisiae deletion strains, locus YPL256C, strain CLN2, active compounds read low 1.06 | S. cerevisiae deletion strains, locus YPR119W, strain clb2, active compounds read low 1 | S. cerevisiae deletion strains, locus YPR141C, strain kar3, active compounds read low 1.03 | S. cerevisiae deletion strains, locus YPR163C, strain tif3, active compounds read low 1.03 | S. cerevisiae deletion strains, locus YPR167C, strain met16, active compounds read low 1.03 | S. cerevisiae deletion strains, strain wtn01, active compounds read low 1.04 | S. cerevisiae strains, strain wild type, active compounds read low 1.03
